From the supplement of paper PMC12494721 come the findings set out here.

Structures can show the parent of a compound that is named as a salt.

The first assay deals with Clostridium sporogenes DSM 1664. Kind of assay: fold change of Tryptamine concentration vs plate DMSO controls (fold change (ratio)); higher = more amine produced, active = hit call of the paper (significant change in both replicates, either direction). To be noted: incubation time: 27 h, anaerobic, 37 °C. The method, boiled down: (§1)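 Amines were quantified by LC–triple-quadrupole MS in dynamic MRM mode against external calibration curves, with drift correction within each batch. The samples were whole anaerobic mGAM cultures of four gut bacterial strains, grown for 27 h at 37 °C in 80 µL wells and extracted with cold acetonitrile/methanol with 0.1% formic acid, then centrifuged. Values are reported as fold change over DMSO controls on the same plate. The mean of 2 biological replicates is given.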
With `O=C(c1cc(O)c(O)c(O)c1)c1ccc(O)c(O)c1O` [Exifone] (20 µM), the “fold change of Tryptamine concentration” value is 1.09 (inactive).

`COc1cc(N)cn[n+]1-c1ccccc1` [Amezinium metilsulfate] (20 µM): the “fold change of Tryptamine concentration” value is 1.05 (inactive).

Turning to `CN[C@@H]1[C@@H](O[C@H]2O[C@H](CO)[C@@H](N)[C@H](O)[C@H]2O)OC2C[C@@H](N)[C@@H](O[C@H]3[C@H](O)[C@@H](O)[C@H](N)C[C@@H]3N)OC2[C@@H]1O` (stereo not given in full) [Apramycin] (20 µM), the “fold change of Tryptamine concentration” value is 0.998 (inactive).

Turning to `COc1ccc2[nH]c([S+]([O-])Cc3ncc(C)c(OC)c3C)nc2n1` (stereo not given) [Tenatoprazole] (20 µM), the “fold change of Tryptamine concentration” value is 1.03 (inactive).

With `CCCCC(=O)O[C@H]1CC[C@H]2[C@@H]3CCc4cc(O)ccc4[C@H]3CC[C@]12C` [Estradiol Valerate] (20 µM), the “fold change of Tryptamine concentration” value is 0.24 (active).

Turning to `O=C(O)CCc1nc(-c2ccccc2)c(-c2ccccc2)o1` [Oxaprozin] (20 µM), the “fold change of Tryptamine concentration” value is 1.03 (inactive).

For `CC(C)(C)NC[C@H](O)c1ccc(O)c(CO)c1` [Levalbuterol hydrochloride] (20 µM), the “fold change of Tryptamine concentration” value is 0.99 (inactive).

As to `COc1ccc(C(=O)c2ccc(C)cc2)c(O)c1` [Mexenone] (20 µM), the “fold change of Tryptamine concentration” value is 1.01 (inactive).

The subject of another assay is Ruminococcus gnavus DSM 108212. The assay is described as above. The conditions noted are these: incubation time: 27 h, anaerobic, 37 °C. The method, boiled down:
as §1
`CCCSS/C(CCO)=C(/C)N(C=O)Cc1cnc(C)nc1N` [Prosultiamine] (20 µM): the “fold change of Tryptamine concentration” value was 1.09 (inactive).

Consider `CN(C)CCOC(c1ccccc1)c1ccccc1.Cn1c(=O)c2[nH]c(Cl)nc2n(C)c1=O` [Dimenhydrinate] (20 µM), for which the “fold change of Tryptamine concentration” value was 1.02 (inactive).

As to `CCCCCCCN(CC)CCCC(O)c1ccc(NS(C)(=O)=O)cc1` (stereo not given) [Ibutilide fumarate] (20 µM), the “fold change of Tryptamine concentration” value is 0.952 (inactive).

Take `Cc1cccc(Nc2ccncc2S(=O)(=O)NC(=O)NC(C)C)c1` [Torsemide] (20 µM): the “fold change of Tryptamine concentration” value was 1.12 (inactive).

On to `C=C1c2cccc(O)c2C(O)=C2C(=O)[C@]3(O)C(O)=C(C(N)=O)C(=O)[C@@H](N(C)C)[C@@H]3[C@@H](O)[C@H]12` [Methacycline hydrochloride] (20 µM), for which the “fold change of Tryptamine concentration” value is 0.461 (active).

With `O=C(O)CNC(=O)C(CS)Cc1ccccc1` (stereo not given) [Thiorphan] (20 µM), the “fold change of Tryptamine concentration” value is 1.04 (inactive).

As for `CCn1cc(C(=O)O)c(=O)c2cc(F)c(N3CCNCC3)nc21` [Enoxacin] (20 µM), the “fold change of Tryptamine concentration” value is 0.892 (inactive).

For the compound `Cc1ccc(-c2ncc(Cl)cc2-c2ccc(S(C)(=O)=O)cc2)cn1` [Etoricoxib] (20 µM), the “fold change of Tryptamine concentration” value was 1.1 (inactive).

For `CNC(=O)OCc1cccc(COC(=O)NC)n1` [Pyricarbate] (20 µM), the “fold change of Tryptamine concentration” value is 1.03 (inactive).

In the case of `N#Cc1cc(NC(=O)C(=O)O)c(Cl)c(NC(=O)C(=O)O)c1` [Lodoxamide] (20 µM), the “fold change of Tryptamine concentration” value is 0.986 (inactive).

Turning to `CNC1(C)C2CCC(C2)C1(C)C` (stereo not given) [Mecamylamine hydrochloride] (20 µM), the “fold change of Tryptamine concentration” value is 1.03 (inactive).

On to `CCOC(=O)[C@H](CCc1ccccc1)N[C@@H](C)C(=O)N(CC(=O)O)C1Cc2ccccc2C1` [Delapril Hydrochloride] (20 µM), for which the “fold change of Tryptamine concentration” value was 0.974 (inactive).

As for `CN1[C@@H]2CC[C@H]1C[C@@H](OC(c1ccccc1)c1ccccc1)C2` [Benztropine mesylate] (20 µM), the “fold change of Tryptamine concentration” value is 0.964 (inactive).

Regarding `C[N+]1(CCCCC[N+]2(C)CCCC2)CCCC1` [Pentolinium bitartrate] (20 µM), the “fold change of Tryptamine concentration” value is 0.98 (inactive).

With `CC(=O)Oc1cc(C(F)(F)F)ccc1C(=O)O` [Triflusal] (20 µM), the “fold change of Tryptamine concentration” value was 1.01 (inactive).

On to `COc1ccc2cc(CCC(C)=O)ccc2c1` [Nabumetone] (20 µM), for which the “fold change of Tryptamine concentration” value was 0.944 (inactive).

In the case of `CN1C(=O)CC(c2ccccc2)C1=O` (stereo not given) [Phensuximide] (20 µM), the “fold change of Tryptamine concentration” value is 1.03 (inactive).

`CC(N)CCCC(C)(C)O` (stereo not given) [Heptaminol hydrochloride] (20 µM): the “fold change of Tryptamine concentration” value is 1.01 (inactive).

With `CN(C)CCOC(c1ccc(Cl)cc1)c1ccccn1` (stereo not given) [Carbinoxamine maleate salt] (20 µM), the “fold change of Tryptamine concentration” value is 1.05 (inactive).

Consider `C=CCN1CCCC1CNC(=O)c1cc2nn[nH]c2cc1OC` (stereo not given) [Alizapride hydrochloride] (20 µM), for which the “fold change of Tryptamine concentration” value is 1.02 (inactive).

On to `CC1(C)O[C@@H]2C[C@H]3[C@@H]4C[C@H](F)C5=CC(=O)C=C[C@]5(C)[C@H]4[C@@H](O)C[C@]3(C)[C@]2(C(=O)CO)O1` [Flunisolide] (20 µM), for which the “fold change of Tryptamine concentration” value is 1.19 (inactive).

As for `C=CC(N)CCC(=O)O` (stereo not given) [Vigabatrin hydrochloride] (20 µM), the “fold change of Tryptamine concentration” value is 1.02 (inactive).
